Over roughly 33,000 sequences, “E-score (-0.5 to 0.5)” has its median near -0.012; the highest 2% begin near 0.27. For the sample, the highest values were picked, then their nearest neighbours and some sequences at random.

For this assay, the target named is T1, Vhr1 (UniProt P40522).
T1 sequence: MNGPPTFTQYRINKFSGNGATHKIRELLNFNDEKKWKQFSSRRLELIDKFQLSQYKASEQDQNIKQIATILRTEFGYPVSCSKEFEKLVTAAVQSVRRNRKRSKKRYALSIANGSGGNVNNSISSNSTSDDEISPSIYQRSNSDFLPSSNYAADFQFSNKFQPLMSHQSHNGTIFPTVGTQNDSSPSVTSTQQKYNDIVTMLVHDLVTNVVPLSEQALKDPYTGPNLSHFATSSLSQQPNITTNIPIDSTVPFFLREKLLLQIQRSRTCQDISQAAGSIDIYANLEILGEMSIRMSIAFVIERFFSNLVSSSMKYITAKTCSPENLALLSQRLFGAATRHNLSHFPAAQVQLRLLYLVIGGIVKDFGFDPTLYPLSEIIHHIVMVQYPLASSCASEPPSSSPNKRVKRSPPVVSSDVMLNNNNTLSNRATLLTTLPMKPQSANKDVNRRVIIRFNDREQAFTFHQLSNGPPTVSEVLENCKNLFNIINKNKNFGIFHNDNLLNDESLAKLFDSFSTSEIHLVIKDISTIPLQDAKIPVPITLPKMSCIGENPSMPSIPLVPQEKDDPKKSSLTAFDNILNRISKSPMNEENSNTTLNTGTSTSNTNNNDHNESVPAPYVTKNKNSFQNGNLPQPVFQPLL
Put plainly: PBM E-score (8-mer binding enrichment) (E-score (-0.5 to 0.5)); higher = stronger / more preferred TF binding. As to conditions: protein concentration: 200 nM; construct: GST-full length. As to the method: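 Universal 'all 10-mer' protein binding microarrays (Agilent AMADID 015681) probed with GST-tagged S. cerevisiae TFs (full-length or DBD) made by in vitro transcription/translation (PURExpress), about 100-200 nM. Bound TF was detected with fluorescent anti-GST. Each ungapped 8-mer (which stands for itself and its reverse complement) is scored by the PBM enrichment score (E-score), a modified Wilcoxon-Mann-Whitney statistic from -0.5 to +0.5, computed with the Universal PBM Analysis Suite. Scale: above 0.35 generally sequence-specific binding.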
Turning to GGACTCCC, the “PBM E-score” value was 0.0918. For the sequence ACGTTGGA, the “PBM E-score” value was found to be 0.0766.

Take GGATAACC: the “PBM E-score” value was -0.112. CTTGAGTA: the “PBM E-score” value came to 0.0408. Turning to CAGAGTCA, the “PBM E-score” value came to 0.344.

As for AATAGTCT, the “PBM E-score” value came out at -0.0519. As for GGAGTGCA, the “PBM E-score” value was 0.14.

In the case of AAGACCGG, the “PBM E-score” value is -0.166. On to GCTGACCC, for which the “PBM E-score” value was found to be 0.0256. AAGACTCT: the “PBM E-score” value stood at 0.209. Consider GCCACACC, for which the “PBM E-score” value is 0.134.

Consider GCGTTAAA, for which the “PBM E-score” value was -0.0751. As to ATAGTCAA, the “PBM E-score” value worked out at 0.165.

As for CTGACTAC, the “PBM E-score” value was found to be 0.361. For GCAGTGGC, the “PBM E-score” value is 0.0117. For AGATGACT, the “PBM E-score” value was 0.435. For GAATGCAC, the “PBM E-score” value turned out to be 0.109.

On to ACAGTCAC, for which the “PBM E-score” value came to 0.242. ATGTCATA: the “PBM E-score” value was 0.106. With AATCCATT, the “PBM E-score” value stood at 0.113. The value for TACTCCGA was 0.174; that for ACGACTCT was 0.261; that for CTTGACTC was 0.262. With AGAAGATA the figure was -0.193; with TACACACA, 0.268; with ACCATGTG, 0.295. Take AGGGTGGC: the “PBM E-score” value was 0.173. As for AAGTCGCA, the “PBM E-score” value was 0.173. The value for GCTCTGCA was -0.201; that for ACTCTTAA was -0.233; that for ACACAGCG was 0.312. With GGCGGGCA the figure was 0.198. Regarding ACATAGCT, the “PBM E-score” value was -0.216.

On to CATGATGA, for which the “PBM E-score” value was 0.254. Take AGACCTTA: the “PBM E-score” value is 0.0612. With CGTAATGA the figure was 0.0462. GCAGCGAC: the “PBM E-score” value was determined as 0.167. Consider AGCAACTG, for which the “PBM E-score” value was 0.00583.

For the sequence CCCACCCA, the “PBM E-score” value was 0.263. As for AGAATCAG, the “PBM E-score” value was 0.283. With ACACTATA the figure was 0.152. As to AGGGTCAG, the “PBM E-score” value is -0.161. The value for ACTCACTC was 0.254; that for ACTCGCTA was 0.133; that for GATACTGA was 0.159. Turning to TGACAGCA, the “PBM E-score” value is 0.127. With AGTCAGCG, the “PBM E-score” value was 0.347.

CCTGACGA: the “PBM E-score” value was 0.0859. Regarding CCTCCCCC, the “PBM E-score” value is -0.19. With TAGAGTGA the figure was -0.0169; with ACTGCTCA, 0.0795.

In the case of AAACACTA, the “PBM E-score” value was 0.0776. Turning to ATCCATCC, the “PBM E-score” value is 0.156.

Regarding GCGAAGAA, the “PBM E-score” value turned out to be -0.191.

In the case of ACTACCAC, the “PBM E-score” value came out at 0.175. Take ACTATCTA: the “PBM E-score” value turned out to be 0.184. Regarding CATGCATA, the “PBM E-score” value was determined as 0.0152.

Take AAGTCGTA: the “PBM E-score” value was -0.0973. With CTCTCATC the figure was -0.131; with AGTCAACA, 0.19. For the sequence ATGGGTGA, the “PBM E-score” value stood at 0.322. CTACTTAA: the “PBM E-score” value was -0.204. The value for CCCCGCGG was 0.0864; that for GAATCAGA was 0.319; that for AGTCGCTC was 0.237. For the sequence GAATCAAA, the “PBM E-score” value came to -0.0259.

Turning to GAGAGTCC, the “PBM E-score” value was found to be -0.0872. In the case of AGAACCAA, the “PBM E-score” value is -0.0911. Consider AGTGCACA, for which the “PBM E-score” value amounted to 0.0902. For TCGACCCA, the “PBM E-score” value amounted to 0.166. On to ACGCACAG, for which the “PBM E-score” value was 0.04. With CACCTACC the figure was -0.125; with CCCCGCCA, 0.398; with GCTGGCGA, -0.0575.

As for GGACTAAC, the “PBM E-score” value is -0.00735.

For CCGTCACC, the “PBM E-score” value was -0.114. Turning to AGGACTCA, the “PBM E-score” value stood at 0.376.

Consider CCTCGCCG, for which the “PBM E-score” value worked out at -0.118.

CGCGCGAC: the “PBM E-score” value amounted to 0.162. For the sequence AGTCACCC, the “PBM E-score” value was determined as 0.446. For CCGCGAAG, the “PBM E-score” value was determined as 0.039. For the sequence GACTCCGA, the “PBM E-score” value amounted to 0.428. On to AGTCACTC, for which the “PBM E-score” value came to 0.428.

As to CACACACC, the “PBM E-score” value is 0.235. The value for ACAGCGAT was -0.04; that for AGTGACGA was 0.139. On to CGATAGGA, for which the “PBM E-score” value is 0.129. As to AGGGGTGA, the “PBM E-score” value was -0.0936. On to CATCATAG, for which the “PBM E-score” value is 0.266.

The values are drawn from the supplement of paper PMC3334620.
